How the values were obtained:
Test in all cases: yeast three-hybrid, YBZ-1, SC-Leu-His + 0.5 mM 3-AT, 4 days
Conditions in all cases: tags: N-Gal4 AD-HA kept; label: inside an RPR1-promoter hybrid RNA with tandem MS2 sites; ssRNA
[1] = target: PUM1 PUF domain R5-EHR (Homo sapiens, UniProt Q14671 828-1176, C1007E;R1008H;Q1011R)
Outline: (§1)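 Sequencing with Illumina followed PCR amplification of the repeat regions from transformants grown four days on SC-Leu (input) or SC-Leu-His + 0.5 mM 3-AT (selection). The transformants were strain YBZ-1 with a LexA–MS2 coat fusion and a HIS3 reporter, carrying Pumilio-1 PUF domain libraries and matching RNA elements. The interaction score is the log change in variant frequency from input to selection, computed in log2 with a pseudocount of 1 for absent variants.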

[2] = target: PUM1 PUF domain R4-ALS (Homo sapiens, UniProt Q14671 828-1176, N971A;H972L;Q975S)
Outline: as §1

[3] = target: PUM1 PUF domain R3-CPT (Homo sapiens, UniProt Q14671 828-1176, R936P;Q939T)
Outline: as §1

[4] = target: T1, PUM1 PUF domain R6-SWR (Homo sapiens, UniProt Q14671 828-1176, N1043S;Y1044W;Q1047R)
T1 sequence: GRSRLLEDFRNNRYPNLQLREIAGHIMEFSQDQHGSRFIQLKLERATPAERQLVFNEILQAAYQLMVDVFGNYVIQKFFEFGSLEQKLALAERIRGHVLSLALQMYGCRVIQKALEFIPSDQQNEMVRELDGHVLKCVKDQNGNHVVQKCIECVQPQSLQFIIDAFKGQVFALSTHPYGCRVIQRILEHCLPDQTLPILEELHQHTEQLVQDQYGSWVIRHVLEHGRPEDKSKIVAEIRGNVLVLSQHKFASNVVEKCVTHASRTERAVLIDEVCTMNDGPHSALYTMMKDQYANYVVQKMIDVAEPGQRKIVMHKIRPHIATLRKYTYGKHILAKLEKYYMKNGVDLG
Outline: as §1

[5] = target: PUM1 PUF domain R1-KKV (Homo sapiens, UniProt Q14671 828-1176, S863K;R864K;Q867V)
Outline: as §1

[6] = target: PUM1 PUF domain R5-VHM (Homo sapiens, UniProt Q14671 828-1176, C1007V;R1008H;Q1011M)
Outline: as §1

[7] = target: PUM1 PUF domain R5-WHA (Homo sapiens, UniProt Q14671 828-1176, C1007W;R1008H;Q1011A)
Outline: as §1

[8] = target: PUM1 PUF domain R3-LRT (Homo sapiens, UniProt Q14671 828-1176, C935L;Q939T)
Outline: as §1

[9] = target: PUM1 PUF domain R3-YRC (Homo sapiens, UniProt Q14671 828-1176, C935Y;Q939C)
Outline: as §1

[10] = target: PUM1 PUF domain R3-GFP (Homo sapiens, UniProt Q14671 828-1176, C935G;R936F;Q939P)
Outline: as §1

[11] = target: PUM1 PUF domain R8-RYA (Homo sapiens, UniProt Q14671 828-1176, N1122R;Q1126A)
Outline: as §1

[12] = target: PUM1 PUF domain R7-LHG (Homo sapiens, UniProt Q14671 828-1176, S1079L;N1080H;E1083G)
Outline: as §1

[13] = target: PUM1 PUF domain R4-ANY (Homo sapiens, UniProt Q14671 828-1176, N971A;H972N;Q975Y)
Outline: as §1

[14] = target: PUM1 PUF domain R4-CPT (Homo sapiens, UniProt Q14671 828-1176, N971C;H972P;Q975T)
Outline: as §1

Q: What does the source list for “GGCUAGAACUAGUGGAUCCCCCGGCGCCCGGCGGCUCGAGCCCGGGUAAGUGUAAAUAGUCUGCAUGCCGCCGGGCGCCAUGCCUGCAGGUCGACUCUAGAAAACAUG”?
A: binding signal [1]: 3.38 log2 enrichment (interaction score); binding signal [2]: 4.11 log2 enrichment (interaction score); binding signal [3]: 2.54 log2 enrichment (interaction score); binding signal [4]: 8.07 log2 enrichment (interaction score); binding signal [5]: 2.4 log2 enrichment (interaction score); binding signal [6]: 2.73 log2 enrichment (interaction score); binding signal [7]: 1.08 log2 enrichment (interaction score)

Q: With “GGCUAGAACUAGUGGAUCCCCCGGCGCCCGGCGGCUCGAGCCCGGGUAAGUGUAAGUAGUCUGCAUGCCGCCGGGCGCCAUGCCUGCAGGUCGACUCUAGAAAACAUG” as the sequence, how does the binding signal [8] read?
A: 4.37 log2 enrichment (interaction score)

Q: And the binding signal [9]?
A: 4.22 log2 enrichment (interaction score)

Q: What does the source list for “GGCUAGAACUAGUGGAUCCCCCGGCGCCCGGCGGCUCGAGCCCGGGUAAGUGUAAUUAGUCUGCAUGCCGCCGGGCGCCAUGCCUGCAGGUCGACUCUAGAAAACAUG”?
A: binding signal [8]: 1.36 log2 enrichment (interaction score); binding signal [10]: 4.82 log2 enrichment (interaction score); binding signal [3]: 1.02 log2 enrichment (interaction score)

Q: Which binding signal [11] does the source give for “GGCUAGAACUAGUGGAUCCCCCGGCGCCCGGCGGCUCGAGCCCGGGUAAGCGUAAAUAGUCUGCAUGCCGCCGGGCGCCAUGCCUGCAGGUCGACUCUAGAAAACAUG” here?
A: 6.7 log2 enrichment (interaction score)

Q: “GGCUAGAACUAGUGGAUCCCCCGGCGCCCGGCGGCUCGAGCCCGGGUAAGUCUAAAUAGUCUGCAUGCCGCCGGGCGCCAUGCCUGCAGGUCGACUCUAGAAAACAUG” was tested. Which binding signal [12] did it give?
A: 3.19 log2 enrichment (interaction score)

Q: How did the binding signal [12] turn out when “GGCUAGAACUAGUGGAUCCCCCGGCGCCCGGCGGCUCGAGCCCGGGUAAGUUUAAAUAGUCUGCAUGCCGCCGGGCGCCAUGCCUGCAGGUCGACUCUAGAAAACAUG” was run?
A: 4.5 log2 enrichment (interaction score)

Q: With “GGCUAGAACUAGUGGAUCCCCCGGCGCCCGGCGGCUCGAGCCCGGGUAAGUGCAAAUAGUCUGCAUGCCGCCGGGCGCCAUGCCUGCAGGUCGACUCUAGAAAACAUG” as the sequence, how does the binding signal [4] read?
A: 7.3 log2 enrichment (interaction score)

Q: With “GGCUAGAACUAGUGGAUCCCCCGGCGCCCGGCGGCUCGAGCCCGGGUAAGUGUAUAUAGUCUGCAUGCCGCCGGGCGCCAUGCCUGCAGGUCGACUCUAGAAAACAUG” as the sequence, how does the binding signal [13] read?
A: 3.22 log2 enrichment (interaction score)

Q: What about the binding signal [14] of the same sequence?
A: 3.09 log2 enrichment (interaction score)

— article PMC8384837, “Expanding the binding specificity for RNA recognition by a PUF domain”
